Assay results reported in PubChem BioAssay.
Calls of active or inactive are those of the source. Unless noted, how the calls were made is not given here.

Tests used:
[1] = test system: XIP peptide (Xip251-270) binding; test: small-molecule binders of XIP peptide, primary screen, biochemical, small-molecule microarray, fluorescence 635/667 nm, 0.1 µg/mL protein (AID 1182); details: fluorescent protein binding, 635 nm, higher = more signal, called active from +8 up or from −8 down
[2] = test system: XIP peptide (Xip251-270); test: small-molecule binders of XIP peptide, primary screen, biochemical, small-molecule microarray, fluorescence 635/667 nm, 0.5 µg/mL protein (AID 1183); details: small-molecule microarray binding, fluorescence 635 nm; higher = more signal
[3] = Plasmodium falciparum growth inhibition, primary screen, strain 3D7, DAPI fluorescence, 100 nL (AID 1184);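 further: parasites grown inside human red blood cells in medium with human serum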; details: P. falciparum 3D7 growth, 3 d, higher = more signal
[4] = biological target: Homeobox protein Hox-A13 (Mus musculus) (UniProt Q62424); test: inhibitors of HoxA13-DNA binding, primary screen, biochemical, fluorescence polarization, labeled oligonucleotide (AID 1185); details: 15 min, higher = more signal, called active from +8 up or from −8 down
Homeobox protein Hox-A13 (Mus musculus), sequence (Q62424 whole entry, looked up): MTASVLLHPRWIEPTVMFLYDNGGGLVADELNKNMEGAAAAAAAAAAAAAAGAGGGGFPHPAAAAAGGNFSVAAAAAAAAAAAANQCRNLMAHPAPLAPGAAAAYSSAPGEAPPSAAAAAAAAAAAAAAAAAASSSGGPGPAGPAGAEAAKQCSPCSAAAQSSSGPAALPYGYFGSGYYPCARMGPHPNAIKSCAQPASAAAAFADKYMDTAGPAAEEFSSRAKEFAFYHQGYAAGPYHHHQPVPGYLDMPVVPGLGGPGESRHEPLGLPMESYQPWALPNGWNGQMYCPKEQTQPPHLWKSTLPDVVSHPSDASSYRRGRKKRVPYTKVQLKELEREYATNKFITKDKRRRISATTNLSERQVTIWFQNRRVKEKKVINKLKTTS

[5] = inhibitors of hydroxyurea-induced Chk1 phosphorylation, primary screen, imaging, HeLa, phospho-Chk1 antibody, percent positive cells (AID 1186); details: hydroxyurea-induced phospho-Chk1 immunofluorescence imaging, higher = more signal
[6] = inhibitors of hydroxyurea-induced Chk1 phosphorylation, primary screen, imaging, HeLa, phospho-Chk1 nuclear intensity (AID 1187); details: hydroxyurea-induced phospho-Chk1 immunofluorescence imaging, higher = more signal

| SMILES | composite z-score [1] | composite z-score [2] | z-score [3] | z-score [4] | z-score [5] | z-score [6] |
| --- | --- | --- | --- | --- | --- | --- |
| COC(=O)[C@@]1(Cc2ccccc2)[C@H]2c3cc(C(=O)N4CCCC4)n(Cc4ccc(S(C)(=O)=O)cc4)c3C[C@H]2CN1C(=O)c1ccccc1 | 0.478 (inactive) | 0.215 | -1.5 | -4.67 (inactive) | 0.267 (inactive) | -0.364 (inactive) |
| CCCC[C@@H]1C[C@H]1[C@@H](NC(=O)C(C)(C)C)c1ccc(C(F)(F)F)cc1 | 0.503 (inactive) | 0.414 | -0.948 | 1.43 (inactive) | -0.109 (inactive) | -0.236 (inactive) |
| CC(C)[Si]1(C(C)C)O[C@@H](c2ccccc2)c2cc(-c3ccc(-c4ccc(Cl)c(Cl)c4)o3)nc(-c3ccccc3)c21 | -0.142 (inactive) | 0.6 | 0.283 | -1.68 (inactive) | 0.025 (inactive) | -0.606 (inactive) |
| O=C1NC(=O)C2C1C=CC(C(O)c1cc(C(F)(F)F)cc(C(F)(F)F)c1)N2Nc1ccccn1 (configuration not stated) | 0.604 (inactive) | 0.797 | -0.352 | -3.28 (inactive) | 0.429 (inactive) | 0.178 (inactive) |
| COCCOC(=O)N1C(=O)[C@@]2(c3cc(C#CCC(C(=O)OC)C(=O)OC)ccc31)[C@H](c1ccccc1OCCO)N1[C@H](c3ccccc3)[C@H](c3ccccc3)OC(=O)[C@H]1[C@@H]2C(=O)N1CCN(c2ncccn2)CC1 | 0.311 (inactive) | 0.62 | -2.25 | 0.271 (inactive) | -0.225 (inactive) | -0.236 (inactive) |
| CC(C)=CCN[C@H](CO)c1ccccc1 | -0.0202 (inactive) | -0.319 | -1.72 | 0.039 (inactive) | 0.257 (inactive) | -0.0254 (inactive) |
| COCCOC(=O)N1C(=O)[C@@]2(c3cc(C#CCC(C(=O)OC)C(=O)OC)ccc31)[C@H](C(=O)Nc1nc3ccccc3s1)[C@H]1C(=O)O[C@H](c3ccccc3)[C@H](c3ccccc3)N1[C@@H]2c1ccccc1OCCO | 1.95 (inactive) | 0.813 | -1.8 | 3.19 (inactive) | 0.0747 (inactive) | 0.233 (inactive) |
| COC(=O)[C@@]1(Cc2ccc(F)cc2)[C@H]2c3cc(C(=O)N(C)C)n(Cc4ccc(Cl)c(C(F)(F)F)c4)c3C[C@H]2CN1C(=O)c1ccccc1 | -0.512 (inactive) | 0.503 | -1.6 | -2.75 (inactive) | 1.09 (inactive) | 0.528 (inactive) |
| Cc1ccc(S[C@]2(C(=O)O)CC(=O)N(C(C)C)[C@@H]2c2ccc(CO)cc2I)cc1 | 0.534 (inactive) | 0.837 | 0.14 | -3.85 (inactive) | -0.366 (inactive) | 0.0562 (inactive) |
| COc1ccc(C(=O)Nc2ccc(CN3C(=O)[C@]4(O[C@H](CCO)[C@@H]([Si](C)(C)c5ccc(OC)cc5)[C@@H]4C)c4ccccc43)cc2)cc1 | 2.8 (inactive) | 0.618 | -2.82 | -0.677 (inactive) | -0.02 (inactive) | 0.458 (inactive) |
| CN1C(=O)C2C=CC(C(O)C3CC=CCC3)N(N(c3ccccc3)c3ccccc3)C2C1=O (configuration not stated) | 0.241 (inactive) | -0.283 | -0.201 | -1.18 (inactive) | 0.451 (inactive) | 0.0168 (inactive) |
| CO[C@H]1O[C@H](CO)[C@@H](OC(=O)Nc2cccc(F)c2)[C@H](OC(=O)Nc2ccccc2)[C@@H]1OC(=O)Nc1ccccc1 | 1.23 (inactive) | 0.82 | -1.26 | -6.57 (inactive) | 0.108 (inactive) | 0.358 (inactive) |
| COc1ccc([Si](C)(C)[C@H]2[C@H](CCO)O[C@@]3(C(=O)N(Cc4ccc(N(C=O)c5ccccc5)cc4)c4ccccc43)[C@@H]2C)cc1 | 0.381 (inactive) | 0.282 | -1.93 | -0.824 (inactive) | 1.27 (inactive) | -0.123 (inactive) |
| COCCOC(=O)N1C(=O)[C@@]2(c3ccccc31)[C@H](C(=O)N1CCc3cc(OC)c(OC)cc3C1)[C@H]1C(=O)O[C@H](c3ccccc3)[C@H](c3ccccc3)N1[C@@H]2c1ccc(OCCO)cc1 | 2.52 (inactive) | 0.8 | -2.33 | 1.9 (inactive) | 0.111 (inactive) | 0.55 (inactive) |
| COC(=O)[C@@]1(Cc2ccc(OC)cc2)[C@H]2c3cc(C(=O)N4CCCC4)n(CCN4CNCC4=O)c3C[C@H]2CN1C(=O)c1ccccc1 | 0.281 (inactive) | -0.35 | -1.8 | -4.34 (inactive) | 0.525 (inactive) | 0.163 (inactive) |
| CCCC[C@H]1OB(O)C[C@H]2C1=C(COC)C[C@H]1C(=O)N(C)C(=O)[C@H]12 | -0.267 (inactive) | -0.0711 | 1.5 | -9 (active) | 0.534 (inactive) | 0.312 (inactive) |
| COCCOC(=O)N1C(=O)[C@@]2(c3cc(C#CCNC(N)=O)ccc31)[C@H](C(=O)N1CCN(c3ncccn3)CC1)[C@H]1C(=O)O[C@H](c3ccccc3)[C@H](c3ccccc3)N1[C@@H]2c1ccc(OCCO)cc1 | 0.0897 (inactive) | 0.697 | -0.939 | 0.245 (inactive) | 0.138 (inactive) | 0.0943 (inactive) |
